Rows were chosen to be rich in hits. Some 2.3% of all compounds tested hit in one or more screens of this group.
Mcl1-Bid inh: Mcl-1/Bid interaction inhibition | 0.97% of 220,000 active | AID 1021 | TR-FRET Mcl-1/Bid-Dy647 peptide binding, 1536-well | inhibition, % at 21.7 µM | Q07820;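 active = compounds that cut the binding signal by more than half at the single screening dose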;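 also: His-tagged Mcl-1 with europium anti-His antibody binding Bid BH3 peptide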
Target sequence (Q07820 whole entry, looked up): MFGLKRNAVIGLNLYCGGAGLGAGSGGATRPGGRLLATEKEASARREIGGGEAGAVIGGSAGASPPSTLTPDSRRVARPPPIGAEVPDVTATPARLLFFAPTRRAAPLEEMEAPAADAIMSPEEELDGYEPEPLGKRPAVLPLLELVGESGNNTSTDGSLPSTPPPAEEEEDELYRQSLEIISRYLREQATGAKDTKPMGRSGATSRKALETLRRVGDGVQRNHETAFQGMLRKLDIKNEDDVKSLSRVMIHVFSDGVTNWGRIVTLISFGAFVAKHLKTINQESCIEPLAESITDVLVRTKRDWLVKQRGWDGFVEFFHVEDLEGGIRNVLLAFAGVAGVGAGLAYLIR
GLD-1 RNA inh: GLD-1-TGE RNA interaction inhibition (C. elegans) | purified GLD-1 + fluorescein TGE RNA, fluorescence polarization | AID 2280 | 0.44% of 320,000 active | inhibition, % at 5.96 µM;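 active = percent inhibition above a per-plate cutoff, the plate mean of test compounds plus 3 SD, cut at about 30% in these data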
MCL1 BIM primary: MCL1-BIM-BH3 interaction inhibition (human); GST-MCL1 / FITC-Bim-BH3 fluorescence polarization; inhibition, % at 10.9 µM; 0.68% of 320,000 active; AID 2057;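 active = inhibition above the mean inhibition of all tested compounds plus 3 SD, set per campaign, cut at about 40% in these data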;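 also: higher means more loss of mP so more displacement of Bim peptide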
Bim-Mcl-1: disrupts Bim peptide binding to human Mcl-1 | inhibition, % at 10 µM | 0.1% of 190,000 active | AID 1009 | Bead-based flow cytometry, Bim peptide-Mcl-1 binding; in the data active = inhibition above about 40%
Bcl-xL primary: blocks human Bcl-xL binding to Bim BH3 peptide; inhibition, % at 10.9 µM; Q07817; 0.7% of 320,000 active; GST-Bcl-xL / FITC-Bim BH3 peptide fluorescence polarization;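 active = inhibition above the mean of all tested compounds plus 3 SD, cutoff set per campaign, cut at about 30% in these data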;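 also: inhibitors lower millipolarization by displacing the labeled peptide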
Mcl1 Noxa PPI: Mcl-1/Noxa interaction inhibition; Q07820; TR-FRET Mcl-1/Noxa peptide binding, 2 h; inhibition, % at 21.7 µM; 1.5% of 220,000 active;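 active = compounds that cut the protein-peptide binding signal by more than 50% relative to plate controls in a single-dose test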;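 also: His-tagged Mcl-1 with rhodamine Noxa BH3 peptide and terbium anti-His antibody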
Each line names hits and unclear results; the compound was inactive in the other large screens.

CC(=O)COC(=O)C1CCN(S(=O)(=O)c2cc([N+](=O)[O-])ccc2Cl)CC1	none (no result: Bim-Mcl-1)
O=C(CSc1nncs1)NNC(=O)c1ccccc1Br	none (no result: Mcl1-Bid inh, MCL1 BIM primary, Bim-Mcl-1, Bcl-xL primary, Mcl1 Noxa PPI)
CC(C)C(=O)NNS(=O)(=O)c1ccccc1	none
O/N=C/c1cn(-c2ccccc2)nn1	none
Cc1onc(-c2c(Cl)cccc2Cl)c1C(N)=O	none
CN(C)c1ccc(N=c2sc3ccccc3n2C)cc1	Mcl1 Noxa PPI 101.3
O=C(Cn1nc(C(=O)O)c2ccccc2c1=O)Nc1ccc2c(c1)C(=O)c1ccccc1C2=O	Mcl1-Bid inh 75, Mcl1 Noxa PPI 80 (no result: Bim-Mcl-1)
C/C(=N/OC(=O)c1ccc(C)cc1)c1cccs1	none
S=c1[nH]nc(-c2c[nH]c3ccccc23)o1	none (no result: Mcl1-Bid inh, Bim-Mcl-1, Mcl1 Noxa PPI)
Cc1nc(Cl)c(C(=O)NC(C)(C)C)c(C)c1Cl	none
CN(C)c1ccc(/C=N/NC(=O)c2ccc(NC(=O)c3ccccc3)cc2)cc1	Bcl-xL primary 32 (no result: Bim-Mcl-1)
CCCCN(C)C(=O)c1coc(=O)c2ccccc12	Mcl1-Bid inh 94
Cc1ccccc1OCC(=O)N/N=C/c1ccc([N+](=O)[O-])o1	none
COc1ccc(S(=O)(=O)NCc2cccnc2)cc1NC(=O)c1ccc(Cl)cc1	none (no result: Mcl1-Bid inh, Bim-Mcl-1, Mcl1 Noxa PPI)
CCN1C(=O)/C(=C2\SC(=S)N(NC(=O)c3ccccc3O)C2=O)c2ccccc21	Mcl1 Noxa PPI 65 (no result: Bim-Mcl-1)
O=C(COC(=O)c1ccc([N+](=O)[O-])o1)Nc1ccc2c(c1)OCO2	none (no result: Mcl1-Bid inh, MCL1 BIM primary, Bim-Mcl-1, Bcl-xL primary, Mcl1 Noxa PPI)
CC(C)OC(=O)c1c2nc3ccccc3nc2n2c1[nH]c(=O)c1ccccc12	GLD-1 RNA inh 48
COc1ccc(-c2csc(NC(=S)NC(=O)/C=C/c3ccco3)n2)cc1OC	Mcl1-Bid inh 70, Mcl1 Noxa PPI 52
COc1cc(-c2nc(-c3ccc4c(c3)-c3ccccc3S4(=O)=O)c(-c3ccccc3)[nH]2)cc(OC)c1O	Mcl1 Noxa PPI 58
CC(=O)c1ccc(NC(=O)CSc2nnc(-c3ccco3)c(-c3ccco3)n2)cc1	Mcl1 Noxa PPI 79
COCCNC(=O)CSc1ccccc1C(=O)O	none
Oc1ccccc1CNc1ccc(OC(F)(F)F)cc1	Mcl1 Noxa PPI 57
O=C(Nc1ccc2c(c1)OCO2)c1cnn2c(C(F)(F)F)cc(-c3ccco3)nc12	none
Cc1ccccc1-c1nnn(Cc2ccc(F)cc2Cl)n1	none (no result: Mcl1-Bid inh, Bim-Mcl-1, Mcl1 Noxa PPI)
CC[C@H](C)[C@H](NS(=O)(=O)c1ccc(C)cc1)C(=O)N1CCC(C(=O)N[C@H](C(=O)O)C(C)C)CC1	Bcl-xL primary 41
O=C(N=Nc1c(O)[nH]c2ccc([N+](=O)[O-])cc12)c1ccccc1[N+](=O)[O-]	none (no result: Bim-Mcl-1)
COc1cccc(/C=C2\SC(=S)N(CCCC(=O)NC3=NCCS3)C2=O)c1	none (no result: Mcl1-Bid inh, Bim-Mcl-1, Mcl1 Noxa PPI)
CCc1cc(=O)oc2cc3occ(-c4ccc(OC)c(F)c4)c3cc12	Mcl1-Bid inh 67
COc1ccccc1N(C)S(=O)(=O)c1ccc(C(=O)OCC(=O)c2c[nH]c3ccccc23)cc1	none
CCN(c1ccc(NC(=O)COC(=O)CCc2cc(OC)c(OC)c(OC)c2)cc1)C(C)C	Mcl1 Noxa PPI 58.6 (no result: GLD-1 RNA inh, MCL1 BIM primary, Bcl-xL primary)
O=C(COC(=O)C1CC1)Nc1ncc(Cl)cc1Cl	none (no result: Mcl1-Bid inh, Bim-Mcl-1, Mcl1 Noxa PPI)
O=C(NCC(c1cccnc1)N1CCOCC1)c1cccc(Cl)c1 (centres undefined)	Mcl1-Bid inh 57
c1ccc(C(c2nnnn2C2CCCCC2)N2CCc3ccccc3C2)nc1 (centres undefined)	Bcl-xL primary 30
COc1ccc(C(=O)C(C)[n+]2ccc(C)c3ccccc32)cc1[N+](=O)[O-] (centres undefined)	Bcl-xL primary 34 (no result: Mcl1-Bid inh, Bim-Mcl-1, Mcl1 Noxa PPI)
COc1cccc(N2CCN(C(=O)NC3CCCCC3)CC2)c1	Mcl1-Bid inh 94.0
CCOC(=O)c1c(C)oc2c1c(C(c1cccnc1)N1CCOCC1)c(O)c1ccccc12 (centres undefined)	Mcl1-Bid inh 69, Mcl1 Noxa PPI 101
Cc1ccc(NC(=O)Nc2sc(=S)n(C)c2C)cc1	Mcl1 Noxa PPI 54
C=CCN1C(=O)/C(=C2/Sc3ccccc3N2CC)SC1=S	none (no result: Mcl1-Bid inh, Bim-Mcl-1, Mcl1 Noxa PPI)
Nc1ccc2nc(Cc3ccccc3)[nH]c2c1	GLD-1 RNA inh 76 (no result: Bim-Mcl-1)
Cn1cc(S(=O)(=O)Nc2ccc(F)c(Cl)c2)c(=O)n(C)c1=O	none (no result: Mcl1-Bid inh, Bim-Mcl-1, Mcl1 Noxa PPI)
Cc1cccc(S(=O)(=O)c2c(N)n(Cc3ccco3)c3nc4ccccc4nc23)c1	GLD-1 RNA inh 69, Bcl-xL primary 37
